Laboratory results taken from PubChem BioAssay (Tox21).
Records with an inconclusive call do not appear. The source made the active and inactive calls. Calls follow the shape of the dose curve; as a rule, active = well fitted cell-killing curve with a large enough effect in the repeat runs; inconclusive = weak or mixed curves, or effect the other way; inactive = flat fitted curve, though single readings scatter.

Test: cAMP Responsive Elements (CRE) small molecule agonists, cell-based qHTS assay: qHTS cell viability counter screen (AID 2060914);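 also: viability read after 3 h of compound exposure; nearly all actives have a fitted effect of over 50% in size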
Details: CRE-bla HEK293T viability, CellTiter-Glo luminescence, 5 h; series mostly up to 92.4 µM; activity change, negative = cytotoxicity: at the top concentration
Method in brief: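 CRE-bla HEK 293T cells, plated 18 h at 37 °C, were exposed to compounds for 3 h at 37 °C/5% CO2. Viability was then measured in the same wells by CellTiter-Glo luminescence after 30 min at room temperature.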
% is scaled to controls: 0 for no effect and ±100 for the full control effect.

| Compound | activity change, negative = cytotoxicity | Potency |
| --- | --- | --- |
| C(/C=C/C=C/Nc1ccccc1)=Nc1ccccc1 | -8.15% (inactive) |  |
| CC(C)C[C@H]1C(=O)N2CCC[C@H]2[C@]2(O)O[C@](NC(=O)[C@@H]3C=C4c5cccc6[nH]c(Br)c(c56)C[C@H]4N(C)C3)(C(C)C)C(=O)N12 | 9.69% [at 42.5 µM] (inactive) |  |
| CCOC(=O)OCC/C(SC(=O)OCC)=C(\C)N(C=O)Cc1cnc(C)nc1N | -2.8% [at 42.5 µM] (inactive) |  |
| CCOC(=O)C(C)O (stereo not given) | -11.7% (inactive) |  |
| c1ccc2c(c1)Oc1ccccc1S2 |  | inactive |
| COC(=O)N/N=C/c1c[n+]([O-])c2ccccc2[n+]1[O-] | -6.82% [at 42.5 µM] (inactive) |  |
| O=C(CN1CCNCC1)NC1CCCCC1 | -11.9% [at 42.5 µM] (inactive) |  |
| CCOC(=O)[C@H](CCc1ccccc1)N[C@@H](C)C(=O)N(CC(=O)O)C1Cc2ccccc2C1 | -15.2% [at 42.5 µM] (inactive) |  |
| O=C(NCCCN1CCOCC1)c1ccc(Cl)cc1 | 4.16% [at 42.5 µM] (inactive) |  |
| CC(C)(C)NC[C@H](O)COc1nsnc1N1CCOCC1 |  | inactive |
| NS(=O)(=O)c1cc(C(=O)NN2C[C@H]3[C@H]4CCC(C4)[C@H]3C2)ccc1Cl | 4.13% [at 42.5 µM] (inactive) |  |
| C[C@]12CC[C@@H]3c4ccc(O)cc4CC[C@H]3[C@@H]1CC[C@@H]2O |  | inactive |
| CCCCCCC(C)O (stereo not given) |  | inactive |
| CCC(=O)C(=O)CC | -11.8% (inactive) |  |
| CCN(CC)c1cccc(C)c1 | 0.824% (inactive) |  |
| O=C(CS(=O)Cc1ccco1)NC/C=C\COc1cc(CN2CCCCC2)ccn1 (stereo not given) | -1.58% [at 42.5 µM] (inactive) |  |
| Cc1nccn1CC1CCc2c(c3ccccc3n2C)C1=O (stereo not given) | -0.0494% [at 42.5 µM] (inactive) |  |
| CC(C)(C)OCC1CO1 (stereo not given) | -1.35% (inactive) |  |
| CN(C)c1ccc2nc3ccc(=[N+](C)C)cc-3sc2c1 |  | inactive |
| CNC(=O)c1c(I)c(NC(=O)CCCCC(=O)Nc2c(I)c(C(=O)O)c(I)c(C(=O)NC)c2I)c(I)c(C(=O)O)c1I | -10.9% [at 42.5 µM] (inactive) |  |

| Compound | activity change, negative = cytotoxicity | Potency |
| --- | --- | --- |
| C=Cc1ccc(C)cc1 |  | inactive |
| COC(=O)CC(C)=O | 4.13% (inactive) |  |
| CC[N+](C)(CC)CCOC(=O)C(O)(c1ccccc1)C1CCCCC1 (stereo not given) | -9.92% [at 42.5 µM] (inactive) |  |
| C=CCOC(=O)CCCCCCCC | 1.05% (inactive) |  |
| O=[N+]([O-])c1ccc(Cl)cc1Cl | 6.32% (inactive) |  |
| CCOC(=O)c1ccc(N(C)C)cc1 | -10.9% (inactive) |  |
| O=C(O)CCCc1ccccc1 | -12.1% [at 42.5 µM] (inactive) |  |
| CCCCOCCOC(=O)COc1ccc(Cl)cc1Cl | 2.58% (inactive) |  |
| CC1(c2ccccc2)OC(C(=O)O)=CC1=O (stereo not given) | -16.3% [at 42.5 µM] (inactive) |  |
| O=C(/C=C/c1ccc(O)c(O)c1)O[C@@H]1C[C@](O)(C(=O)O)C[C@@H](O)[C@H]1O | -6.46% (inactive) |  |
| Cc1ccc(O)c([N+](=O)[O-])c1 | 2.1% (inactive) |  |
| CC1=C(CC(=O)O)c2cc(F)ccc2/C1=C\c1ccc(S(C)(=O)=O)cc1 | -6.31% [at 42.5 µM] (inactive) |  |
| CCCCCCOc1ccc(O)cc1 | -13.1% (inactive) |  |
| CC(CCc1ccc2c(c1)OCO2)NN (stereo not given) | -5.01% [at 42.5 µM] (inactive) |  |
| CN(C(=O)C(Cl)Cl)c1ccc(OC(=O)c2ccco2)cc1 | -0.477% [at 42.5 µM] (inactive) |  |
| CCCc1ccc(N)cc1 | 2.96% (inactive) |  |
| O=S(=O)(O)c1ccccc1/C=C/c1ccc(-c2ccc(/C=C/c3ccccc3S(=O)(=O)O)cc2)cc1 | 17.3% (inactive) |  |
| CCN(CC)CC1CCCCN1CC(=O)N1c2ccccc2C(=O)Nc2cccnc21 (stereo not given) | -0.488% [at 42.5 µM] (inactive) |  |
| CC(C)(C)c1cccc(O)c1 | -7.21% (inactive) |  |
| O=[N+]([O-])c1cccc(I)c1 | 1.99% (inactive) |  |
